Test [1] in a line: qHTS assay to identify small molecule agonists of the hypoxia (HIF-1) signaling pathway - cell viability counter screen (AID 1224844; calls by dose curve; also: nearly all actives have a fitted effect of over 50% in size; also: potency is read from the fitted curve at half-maximal effect). An outline of the steps: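 Viability counter screen: HRE-bla ME-180 cells plated 5 hrs before compound addition, treated 17 hrs at 37C and 5% CO2, then CellTiter-Glo added after the FRET reporter read; luminescence after 30 min.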
The nature of test [2]: qHTS assay to identify small molecule agonists of H2AX (AID 1224845; active = well fitted activation curve with a large enough effect in the signal ratio in the repeat runs, not every such curve was filed as active; the % refers to the signal ratio; also: % is scaled to controls: 0 for no effect and ±100 for the full control effect). An outline of the steps:
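Wild-type CHO-K1 cells, plated overnight, exposed 3hr at 37C to 15 concentrations (0.76% DMSO final). Lysed, then HTRF anti-pH2AX (S139) cryptate and anti-H2AX-d2 antibodies, 24 hr room temperature; 665/620 nm emission read.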
On the technique in general: qHTS replaces the single test concentration by a dilution series.

The nature of test [3]: qHTS assay to identify small molecule agonists of H2AX - cell viability counter screen (AID 1224847; calls by dose curve; also: top concentration of the series differs between compounds; % is scaled to controls: 0 for no effect and ±100 for the full control effect; nearly all actives have a fitted effect of over 30% in size). An outline of the steps: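 After overnight plating of 1000 CHO-K1 cells per well, a 15-concentration compound series was applied for 3 hr at 37C. Luminescence from CellTiter-Glo, read following 30 min at room temperature, reflected cell viability.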
Test [4] can be described thus: qHTS RealTime-Glo MT Cell Viability Assay in HepG2 cells - 24 hour (AID 1224867). Also: % is scaled to controls: 0 for no effect and ±100 for the full control effect; nearly all actives have a fitted effect of over 50% in size. An outline of the steps: (§1)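 Tox21 10K library screened in qHTS format on HepG2 cells carrying RealTime-Glo reagents. Compounds were added after a 5 h preincubation, and the luminescent signal from continuous culture was measured repeatedly during 40 h treatment.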
Test [5] in a line: qHTS RealTime-Glo MT Cell Viability Assay in HEK293 cells - 32 hour (AID 1224868). Also: top concentration of the series differs between compounds; % is scaled to controls: 0 for no effect and ±100 for the full control effect; nearly all actives have a fitted effect of over 50% in size. An outline of the steps:
(§2)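 Luminescence generated by NanoLuc from substrate produced by living HEK293 cells served as the viability signal. Each value reflects the reading at its stated time point during continuous 40 h compound exposure at 37 C.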

Test [6] can be described thus: A CellTox Green Cytotoxicity Assay to monitor cytotoxicity in HEK293 cells - 0 hour (AID 1224869). Also: % is scaled to controls: 0 for no effect and ±100 for the full control effect; nearly all actives have a fitted effect of over 50% in size. An outline of the steps: (§3)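 Dead-cell fluorescence measured kinetically: asymmetric cyanine dye, HEK293, 600 cells/well, 5 h settle, 23 nL cpd/DMSO, 37 C, reads 0–40 h every 8 h.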
Test [7] is described as follows: qHTS RealTime-Glo MT Cell Viability Assay in HepG2 cells - 40 hour (AID 1224870). An outline of the steps:
(§4)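 HepG2 cells (600/well) mixed with RealTime-Glo MT reagent, settled 5 h at 37 C/5% CO2 before compound addition. Nonlytic NanoLuc luminescence from viable-cell prosubstrate reduction read repeatedly during 40 h treatment at 37 C.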

Test [8] is described as follows: A CellTox Green Cytotoxicity Assay to monitor cytotoxicity in HEK293 cells - 40 hour (AID 1224871). Also: % is scaled to controls: 0 for no effect and ±100 for the full control effect; nearly all actives have a fitted effect of over 45% in size. An outline of the steps:
as §3

Test [9] in a line: qHTS RealTime-Glo MT Cell Viability Assay in HEK293 cells - 16 hour (AID 1224872). An outline of the steps:
as §2

Test [10] in a line: qHTS RealTime-Glo MT Cell Viability Assay in HepG2 cells - 8 hour (AID 1224873). Also: % is scaled to controls: 0 for no effect and ±100 for the full control effect; nearly all actives have a fitted effect of over 55% in size. An outline of the steps:
as §4

The nature of test [11]: qHTS RealTime-Glo MT Cell Viability Assay in HEK293 cells - 40 hour (AID 1224874). The settings on record: RealTime-Glo luminescence; max response: stronger effect = lower value. An outline of the steps:
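600 HEK293 cells per well, dispensed already mixed with RealTime-Glo MT reagents. Compound dosing came 5 h later. The same wells were read for luminescence at 0, 8, 16, 24, 32 and 40 h of exposure at 37 C.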

Test [12] in a line: A CellTox Green Cytotoxicity Assay to monitor cytotoxicity in HEK293 cells - 24 hour (AID 1224875). Also: % is scaled to controls: 0 for no effect and ±100 for the full control effect; nearly all actives have a fitted effect of over 45% in size. An outline of the steps: as §3
A short description of test [13]: A CellTox Green Cytotoxicity Assay to monitor cytotoxicity in HepG2 cells - 16 hour (AID 1224876). Also: nearly all actives have a fitted effect of over 45% in size. Also: potency is read from the fitted curve at half-maximal effect. An outline of the steps: (§5)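 First, HepG2 cells (600/well) mixed with reagent were plated; second, after 5 h at 37 C they received compounds via pintool; third, fluorescence was measured at 0 h through 40 h at 8 h intervals.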
Test [14] in a line: qHTS RealTime-Glo MT Cell Viability Assay in HepG2 cells - 32 hour (AID 1224877). Also: % is scaled to controls: 0 for no effect and ±100 for the full control effect; nearly all actives have a fitted effect of over 55% in size. An outline of the steps:
as §1

Test [15] in a line: A CellTox Green Cytotoxicity Assay to monitor cytotoxicity in HepG2 cells - 24 hour (AID 1224878). Also: nearly all actives have a fitted effect of over 45% in size. Also: potency is read from the fitted curve at half-maximal effect. As to Cytotoxicity: % is scaled to controls: 0 for no effect and ±100 for the full control effect. An outline of the steps:
as §5

Test [16] is described as follows: A CellTox Green Cytotoxicity Assay to monitor cytotoxicity in HepG2 cells - 40 hour (AID 1224879). Also: nearly all actives have a fitted effect of over 40% in size. Also: potency is read from the fitted curve at half-maximal effect. An outline of the steps: as §5
The target of test [17] is Thyrotropin receptor (Homo sapiens) (UniProt P16473). Put plainly: qHTS assay to identify small molecule agonists of the thyroid stimulating hormone receptor (TSHR) signaling pathway (AID 1224843; calls by dose curve). An outline of the steps: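 HEK293/TSHR, 800 cells/well; cpd 30 min RT; add cAMP-d2 + anti-cAMP-cryptate, 1 h RT; fluorescence read on plate reader. 15-pt titration, n=3.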
Test [18] is described as follows: qHTS assay to identify small molecule agonists of the hypoxia (HIF-1) signaling pathway (AID 1224846; active = well fitted activation curve with a large enough effect in the signal ratio in the repeat runs, not every such curve was filed as active; the % refers to the signal ratio; also: % is scaled to controls: 0 for no effect and ±100 for the full control effect). An outline of the steps: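 Agonist mode reporter screen. ME-180 cells stably expressing bla under HRE control received test compounds in DMSO for 17 hrs (37C, 5% CO2), and beta-lactamase activity was then detected with the CCF4-AM FRET substrate.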
Test [19] is described as follows: qHTS assay to identify small molecule antagonists of the estrogen related receptor (ERR) signaling pathway from Tox21 library (AID 1224848). An outline of the steps: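 Compounds dissolved in DMSO are pin-transferred onto ERR reporter cells (2,000 per well) that have settled for 6 h at 37 C. Plates then incubate 18 h at 37 C before ONE-Glo luciferase reagent and a luminescence read 30 min later.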

Test [20] in a line: qHTS assay to identify small molecule agonists of the estrogen related receptor (ERR) signaling pathway from Tox21 library (AID 1224849; calls by dose curve; also: % is scaled to controls: 0 for no effect and ±100 for the full control effect; nearly all actives have a fitted effect of over 15% in size). The settings on record: ERR reporter cell line, ONE-Glo luciferase, 18 h; at 92.4 µM (top of the series). An outline of the steps: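 Quantitative HTS in agonist format: NTP ERR cell line, compounds transferred in DMSO after 6 h plating, 18 h incubation at 37 C, ONE-Glo luminescence endpoint.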

Several values for one entry are separate records, joined by “and”; a condition that tells them apart may be missing. Equal entries are not always repeated. Results filed as inconclusive are left out. Some compounds were tested as several samples or in several runs, with calls that do not always agree. Activity calls are given as the source filed them. Unless noted, calls follow the shape of the dose curve; as a rule, active = well fitted curve in the direction sought with a large enough effect in the repeat runs; inconclusive = weak or mixed curves; inactive = no such curve, though single readings can be large; an effect the other way counts as inactive or inconclusive.

Sequence of Thyrotropin receptor (Homo sapiens) (P16473 whole entry, looked up): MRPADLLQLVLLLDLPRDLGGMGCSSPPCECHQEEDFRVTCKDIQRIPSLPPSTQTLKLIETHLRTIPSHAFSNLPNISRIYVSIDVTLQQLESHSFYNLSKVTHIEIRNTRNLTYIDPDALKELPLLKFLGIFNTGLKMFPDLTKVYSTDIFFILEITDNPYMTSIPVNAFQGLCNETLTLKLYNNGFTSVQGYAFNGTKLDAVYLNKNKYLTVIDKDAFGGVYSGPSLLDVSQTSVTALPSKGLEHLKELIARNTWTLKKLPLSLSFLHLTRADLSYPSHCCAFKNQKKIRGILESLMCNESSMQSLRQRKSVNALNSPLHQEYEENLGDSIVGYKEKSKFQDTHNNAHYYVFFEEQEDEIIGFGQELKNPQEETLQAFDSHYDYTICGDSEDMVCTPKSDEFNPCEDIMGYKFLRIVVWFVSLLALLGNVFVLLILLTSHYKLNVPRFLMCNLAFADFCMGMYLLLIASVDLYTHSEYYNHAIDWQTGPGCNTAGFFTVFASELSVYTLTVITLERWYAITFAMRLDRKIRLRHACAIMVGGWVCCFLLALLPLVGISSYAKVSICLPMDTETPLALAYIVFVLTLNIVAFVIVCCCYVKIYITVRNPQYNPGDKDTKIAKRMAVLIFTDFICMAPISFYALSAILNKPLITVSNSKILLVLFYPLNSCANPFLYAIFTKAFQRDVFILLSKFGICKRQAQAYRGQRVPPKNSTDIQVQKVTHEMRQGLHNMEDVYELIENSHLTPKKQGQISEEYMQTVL

Regarding `O=c1oc2ccccc2c(O)c1C(CC(O)c1ccc(-c2ccc(Br)cc2)cc1)c1ccccc1` (centres undefined), in test [1], the Potency is 52 µM (active) and inactive. Also, the Potency entry in [2], in test [3], in [4], in test [5], in test [6] and in test [7] was “inactive” in each case. Further, the Potency result in test [8], in test [9], in test [10], in test [12], in test [13] and in [14] was “inactive” in each case. Further, the Potency entry in [15] and in test [16] was “inactive” each time. Also, the max response in test [11] was -3.76% (inactive) and 7.1% (inactive).
Turning to `CCCCCCCCC(=O)NCc1ccc(O)c(OC)c1`, the Potency result in test [17], in [3], in test [4], in test [5], in test [6] and in test [7] was “inactive” each time. The Potency result in test [8], in test [9], in test [10], in [12], in [13] and in test [14] was “inactive” each time. In addition, the Potency result in test [15] and in test [16] was “inactive” each time. Also, the max response in [11] is 8.1% (inactive) and -1.04% (inactive).
`CCN(N=O)C(N)=O`: the Potency result in test [17], in test [4], in [5], in test [6], in test [7] and in test [9] was “inactive” each time. Moreover, the Potency result in [10], in test [12], in test [13], in test [14], in [15] and in test [16] was “inactive” in each case. In addition, the outcome in test [18] was inactive.
For `CNC(=O)Oc1cccc2c1OC(C)(C)O2`, the Potency result in test [17], in [4], in test [5], in test [6], in test [7] and in test [9] was “inactive” each time. Also, the Potency entry in test [12], in test [13], in [14], in test [15] and in test [16] was “inactive” each time. For the same compound, the result in test [18] was inactive. Further, the max response in test [11] was -0.755% (inactive) and 5.29% (inactive).
Consider `Nc1c(Cl)cc([N+](=O)[O-])cc1Cl`, for which the result in [18] was inactive. Further, the Potency result in test [3], in test [4], in [5], in test [6], in test [7] and in test [8] was “inactive” throughout. Besides, the Potency entry in [9], in [10], in test [12], in [13], in [14] and in test [15] was “inactive” in each case. In test [16], the Potency result was “inactive”. The Potency in [19] is 30.8 µM (active) and 24.3 µM (active). Moreover, the activity change, positive = activation in [20] was -38.6% (inactive) and -54.4% (inactive). The max response in test [11] is -14.9% (inactive).
Turning to `CC(C)=CC1C(C(=O)OCc2coc(Cc3ccccc3)c2)C1(C)C` (centres undefined), the Potency entry in test [2], in test [4], in [5], in [6], in test [7] and in test [9] was “inactive” each time. Besides, the Potency entry in test [10], in test [12], in [13], in test [14], in test [15] and in test [16] was “inactive” in each case. Moreover, the call in [18] was inactive. The max response in test [11] was -17.8% (inactive).
Take `O=P(O)(O)CCCl`: the Potency result in test [17], in test [3], in test [4], in [5], in test [6] and in test [7] was “inactive” each time. Besides, the Potency result in test [8], in test [9], in test [10], in [12], in [13] and in test [14] was “inactive” each time. For the same compound, the Potency result in [15] and in test [16] was “inactive” in each case. For the same compound, the call in [18] was inactive. Also, the max response in test [11] is -0.529% (inactive) and 21.1% (inactive).
Take `CC(C)(C)c1ccccc1O`: the Potency entry in test [2], in test [4], in test [5], in test [6], in test [7] and in test [9] was “inactive” in each case. Besides, the Potency result in test [10] and in test [14] was “inactive” each time. Besides, the result in test [18] was inactive. Further, in test [11], the max response is -18.3% (inactive) and -0.927% (inactive). In addition, the Potency in test [13] is 44.2 µM (active); in test [15], 49.5 µM (active); in test [16], 49.5 µM (active) and 49 µM (active).
Regarding `CCCCOCCOP(=O)(OCCOCCCC)OCCOCCCC`, the Potency entry in [1], in test [2], in [3], in test [4], in test [5] and in [6] was “inactive” each time. Moreover, the Potency result in [7], in test [9], in test [12], in [13] and in test [14] was “inactive” each time. In test [18], the call was inactive.

Values taken from PubChem BioAssay (Tox21).
